This is part of a sample that, as a whole, favours compounds with a hit. Of some 83,000 tested, about 20% had one in any assay.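 Values shown are percent growth following 48 h exposure of cells in 96-well plates to a single concentration of compound; below 10 was considered active.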 Unmarked numbers belong to inactive results. The source made the active and inactive calls.

The values that follow come from PubChem BioAssay (NCI).

Common to all, as to experiment: NCI-60 one-dose screen, 48 h (100 = growth as untreated, 0 = no growth, -100 = all killed)
What all share (settings): 10 µM unless noted

In experiment [1] the test system is DU-145 prostate.
Experiment [2] relates to K-562 leukemia.
Experiment [3] concerns MALME-3M melanoma.
Experiment [4] has as its system MDA-MB-231 breast.
Experiment [5] relates to RXF 393 renal.
The subject of experiment [6] is SF-268 CNS.
Experiment [7] has as its system SF-295 CNS.
Experiment [8] relates to SF-539 CNS.
In experiment [9] the test system is UACC-257 melanoma.
Experiment [10] has as its system M14 melanoma.

`CCOC(=O)c1c(C)oc2ncnc(Nc3ccc(NC(=O)Nc4ccc(CC)cc4)cc3)c12`: the growth is 103% in experiment [1]; 98% in experiment [2]; 101% in experiment [3]; 94.7% in [4]; 98.3% in experiment [5]; 103% in [6]. The growth was 109% in experiment [7], 89.4% in [8], 111% in experiment [9] and 99.9% in experiment [10].

`COc1cc(-c2nc3c(c(C)nc4c3nnn4-c3ccccc3)c(=O)o2)cc(OC)c1OC`: the growth in experiment [1] was 111%; in experiment [2], 106%; in [3] it was 104%; in experiment [4], 106%; in experiment [5], 108%; in [6], 98.3%. Further, the growth in experiment [7] is 104%; in [8], 102%; in experiment [9], 119%; in experiment [10], 98.6%.

Regarding `CCCCCCCCc1ccc(OCCOCC[N+](C)(C)CC)cc1` (tested in a mixture with another compound), the growth in experiment [1] was 64.5%; in experiment [2], 22.8%; in experiment [3] it was -19.9% (active); in experiment [4], 22.2%; in [5], 50.3%; in experiment [6], 23%. Besides, the growth in experiment [7] was 97.2%; in [8] it was 18.4%; in experiment [9] it was 12.9%; in experiment [10], 44.5%.

With `Cc1sc(NC(=O)c2ccc(C(C)(C)C)cc2)c(C(=O)O)c1C`, the growth was 61.6% in [1]; 38.1% in experiment [2]; 111% in experiment [3]; 105% in experiment [4]; 114% in [5]; 88.1% in [6]. For the same molecule, the growth in [7] is 35.7%; in experiment [8], 65.8%; in experiment [9] it was 101%; in experiment [10], 107%.

Take `CCCNC(=O)Oc1ccc(/C(=C(/C)Cc2ccc(OC)cc2)c2ccc(OCCN3CCCCC3)cc2)cc1`: the growth in [1] was 97%; in experiment [2], 50.8%; in experiment [3], 112%; in [4], 79.5%; in experiment [5] it was 88.7%; in [6], 81.8%. The growth in [7] is 102%; in experiment [8], 94%; in experiment [9], 93.7%; in experiment [10], 85.6%.

For the molecule `O=Nc1ccc(O)c2ccccc12`, the growth in [1] is 56.7%; in [2] it was 12.1%; in [3], -58.5% (active); in experiment [4] it was 52.5%; in [5], 10.9%; in [6], 10.5%. In addition, the growth in experiment [7] is 62.9%; in [8], 0.651% (active); in experiment [9], -68.5% (active); in experiment [10], -10.8% (active).

With `CC(C)CSc1nc(-c2ccc(F)cc2)c(C#N)c(N2CCCCC2)n1`, the growth is 94.1% in [1]; 95.8% in experiment [2]; 86.1% in [3]; 101% in [4]; 87.7% in [5]; 90.9% in experiment [6]. The growth in experiment [7] was 92.6%; in [8], 103%; in experiment [9], 100%; in experiment [10], 89.8%.

As for `Cn1cnc2nc[nH]c2c1=S`, the growth in experiment [1] was 112%; in experiment [2], 103%; in experiment [3], 98.8%; in experiment [4], 96.3%; in experiment [5], 110%; in experiment [6], 107%. Besides, the growth in [7] is 99.4%; in experiment [8] it was 110%; in [9], 96.5%; in experiment [10], 105%.

For the molecule `Oc1ccc(N=Nc2ccc(N=Nc3ccccc3)cc2)cc1`, the growth is 49.3% in experiment [1]; -7.03% (active) in experiment [2]; 111% in experiment [3]; 54.7% in experiment [4]; 98.2% in experiment [5]; 36.9% in experiment [6]. The growth in experiment [7] is 8.6% (active); in experiment [8], 2.09% (active); in [9] it was 53%; in [10] it was 26.7%.

As to `N=C(c1ccccc1)N(Cc1ccccc1)Cc1ccccc1`, the growth in [1] was 111%; in experiment [2], 76.2%; in [3], 93.8%; in experiment [4] it was 79.6%; in experiment [5], 85%; in experiment [6] it was 103%. Besides, the growth in experiment [7] was 59.2%; in experiment [8], 103%; in experiment [9] it was 94%; in experiment [10], 78%.

`O=C(CCCC(=O)Nc1ccc(Cn2nnc3cc(Cl)c(Cl)cc32)cc1)Nc1ccc(CN2N=NC3C=C(Cl)C(Cl)=CC32)cc1` (stereo not given): the growth in experiment [1] is 93.3%; in [2], 67%; in experiment [3], 97%; in [4], 76.4%; in experiment [5], 93.7%; in [6] it was 78.1%. For the same molecule, the growth is 71.9% in [7], 88.2% in [8], 81.1% in experiment [9] and 87.2% in [10].

Take `Nc1ncn([C@@H]2O[C@H](CO)[C@@H](O)C2(F)F)c(=O)n1`: the growth is 43.5% in experiment [1]; 65.7% in experiment [2]; 67.9% in [3]; 80% in [4]; 45% in [5]; 65.4% in experiment [6]. The growth in [7] was 77.9%; in experiment [8] it was 22.3%; in experiment [9] it was 77.5%; in experiment [10] it was 15.6%.

`COc1cc(-c2nn(-c3ccc(NC(=O)c4ccc(Cl)c(Cl)c4)cc3)cc2-c2ccncc2)ccc1Cl`: the growth in experiment [1] is 82%; in experiment [2], 17%; in [3] it was 111%; in experiment [4], 54.9%; in [5], -55.1% (active); in experiment [6], 67.6%. Further, the growth was -42.3% (active) in experiment [7], 47.7% in [8], 110% in experiment [9] and 62.3% in experiment [10].

For `CC(C)(C)C(=O)OCOP(=O)(OCOC(=O)C(C)(C)C)C1CC(O)N(O)C1=O` (stereo not given), the growth was 44.4% in [1]; 15.2% in experiment [2]; 41.2% in experiment [3]; 42.7% in experiment [4]; 1.26% (active) in experiment [5]; 13.3% in experiment [6]. For the same molecule, the growth in experiment [7] is 67%; in experiment [8], 39.3%; in experiment [9] it was 63.1%; in experiment [10], 55.6%.
